Shown are actives, neighbours in structure and some others; about 3.7% of the full set was active somewhere.
Bead autofluor: counter-screen for toxin protease inhibitors: compound fluorescence. compound autofluorescence counterscreen, microsphere flow cytometry; stronger effect = higher value. fluorescence intensity (concentration not given with the values). 3.1% of 360,000 active. AID 624483; in the data active = fluorescence intensity above about 16000; inconclusive = no clear call, values can overlap the other calls
Anthrax LF prot: blocks Bacillus anthracis lethal factor protease | AID 588501 | 0.12% of 360,000 active | inhibition, % at 10 µM | multiplex microsphere protease cleavage assay, LF | P15917
MazF activator: activators of E. coli MazEF toxin-antitoxin RNase; activation, % at 20 µM; AID 504720; FAM/BHQ RNA-DNA oligo cleavage fluorescence, 5 h; 0.32% of 350,000 active; P0AE70; in the data active = activation above about 50%
Target sequence (P0AE70 whole entry, looked up): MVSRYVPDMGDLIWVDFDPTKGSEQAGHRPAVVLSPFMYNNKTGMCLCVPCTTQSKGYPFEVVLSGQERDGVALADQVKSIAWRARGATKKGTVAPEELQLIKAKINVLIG
BoNT A protease: blocks Botulinum neurotoxin A light chain protease. 0.17% of 360,000 active. multiplex microsphere protease substrate cleavage, flow cytometry. inhibition, % at 10 µM
BoNT F protease: inhibitors of Botulinum neurotoxin F light chain protease | Multiplex microsphere protease cleavage assay, flow cytometry | inhibition, % at 10 µM | 0.22% of 360,000 active | AID 588497; in the data active = inhibition above about 35%, passing the limit was not always enough; inconclusive = no clear call, values can overlap the other calls
A number is an active result; . = inactive; ? = inconclusive; / = not tested or not shown. Rule as the data show it, unless noted: active = inhibition above about 30%; inconclusive = no clear call, values can overlap the other calls; inactive = below that.

SMILES | Bead autofluor | Anthrax LF prot | MazF activator | BoNT A protease | BoNT F protease
COc1cc(NC(=O)c2ccco2)ccc1NC(=O)C(C)C | 21437 | . | . | ? | .
O=C(CCl)Nc1ccccc1C(=O)Nc1ccc2c(c1)OCO2 | . | . | . | . | .
Cc1ccsc1C(=O)Nc1ccc(OCc2ccccc2)cc1 | . | . | . | . | .
CC(C)NC(=O)CC1OC(=O)c2ccccc21 (stereo not given) | 23103 | . | . | . | .
CCCC(NS(=O)(=O)c1ccc(Br)cc1)C(=O)O (stereo not given) | 25446 | . | . | . | .
O=C1CCCc2c1oc1c2CCCC1 | . | . | . | . | .
CCn1c(COc2ccccc2C)nnc1SCC(=O)Nc1ccc2c(c1)OCCO2 | 20676 | . | . | ? | .
COc1ccc(-n2c(-c3ccc(Cl)cc3)c[n+]3c2CCc2ccccc2-3)cc1 | . | . | . | . | .
CC1=CC(=O)C(C(C)=Nc2ccccc2Cl)C(=O)O1 (stereo not given) | . | . | . | . | .
O=C(Cc1cccs1)Nc1ccc(S(=O)(=O)N2CCCCC2)cc1 | . | . | . | . | ?
COC(=O)c1ccccc1NC(=O)Oc1ccc(C(C)C)cc1 | 24059 | . | . | . | .
CC(C)c1[nH]nc2c1C(c1cccs1)C(C#N)=C(N)O2 (stereo not given) | 20949 | . | . | . | .
C=CCOC(=O)C1=C(C)OC(N)=C(C(=O)OCC)C12C(=O)N(CC(N)=O)c1ccccc12 (stereo not given) | 19254 | . | . | ? | .
COCCNC(=O)/C(C#N)=C1\N=C(NC(=O)c2ccco2)c2ccccc21 | . | . | . | . | .
COc1nnc(-c2ccc(N3CCOCC3)c(NC(=O)C3CCCCC3)c2)c2ccccc12 | . | . | . | . | .
O=C(/C=C/c1c(Cl)cccc1Cl)NCCCn1ccnc1 | . | . | . | . | .
Cc1ccc(Cn2c(C(=O)NCCCN3CCOCC3)cc3sccc32)cc1 | 24158 | . | . | . | .
COc1cc(C)c(S(=O)(=O)NCc2cccnc2)cc1C | . | . | . | . | .
C=CCOc1c(CNc2ccc(C(=O)O)cc2)cccc1OC | . | . | . | . | .
O=c1[nH]c(CN2CCCCC2)ccc1O | . | . | . | . | .
Cc1ccc(NC(=O)CSC2=C(C#N)C(c3ccc4c(c3)OCO4)CC(=O)N2)cc1C (stereo not given) | 22137 | . | . | . | .
CC(O)C(NS(=O)(=O)c1ccc(Cl)cc1)C(=O)OCC(=O)c1c[nH]c2ccccc12 (stereo not given) | . | . | . | . | .
Cc1ccc(SCc2nc3ccccc3[nH]2)cc1 | 20672 | . | . | . | .
CN1CCN(c2ccc([N+](=O)[O-])cc2NC(=O)c2ccccc2)CC1 | 16981 | . | . | ? | .
CC1=NN(C(=O)c2ccoc2C)C(O)(C(F)(F)F)C1 (stereo not given) | ? | . | . | . | ?
SMILES | Bead autofluor | Anthrax LF prot | MazF activator | BoNT A protease | BoNT F protease
CCOC(=O)C1CCN(Cc2ccc(C(=O)OC)cc2)CC1 | 23791 | . | . | . | .
CN(C)CCNC(=O)C1CCCNC1=O (stereo not given) | 22891 | . | . | ? | .
NC(=O)CSc1nnc(-c2cnccn2)n1-c1ccccc1 | . | . | . | . | .
O=C(O)c1ccc2c(=O)n3c(nc2c1)/C(=C/c1ccccc1OC(F)F)CC3 | . | . | . | . | .
COc1ccc(NC(=S)NNC(=O)OC(C)(C)C)cc1OC | 24133 | . | . | ? | .
CCOC(=O)COc1ccccc1/C=C1\NC(=O)NC1=O | . | . | . | . | .
Cn1c(C(O)c2ccccc2F)nc(Cl)c1Cl (stereo not given) | 22133 | . | . | . | .
COc1cccc(-n2nnc3c(=O)n(Cc4c(F)cccc4Cl)cnc32)c1 | . | . | 90.0 | . | .
CCc1ccc(CN2CCN(c3ncccn3)CC2)cc1 | . | . | . | . | 44.4
COc1ccc2[nH]cc(CCNC(=O)COc3ccc4ccc(=O)oc4c3)c2c1 | . | . | . | . | .
CCOC(=O)c1ccc(NC(=O)N2CCN(C3CCCCC3)CC2)cc1 | 16368 | . | . | . | .
COC(=O)N1CCN(c2ccc(C(C)=O)cc2)CC1 | 18481 | . | . | ? | .
CC(CN1CCCCC1)OC(=O)/C=C/c1ccccc1 (stereo not given) | . | . | . | . | 36
OCCCNc1ncnc2sc3c(c12)CCN(Cc1ccccc1)C3 | . | . | . | 35.1 | ?
Cc1ccc(CC(NC(=O)C2CCCCC2)C(=O)O)cc1 (stereo not given) | . | . | . | . | .
O=C(CSc1nc2cc(Cl)ccc2s1)c1cc2ccccc2o1 | 19577 | . | . | . | .
CCCCNC(=O)Nc1cc(C(F)(F)F)c[nH]c1=O | 24583 | . | . | . | .
COC(=O)c1ccc(/C=N/N2CCN(Cc3ccccc3)CC2)cc1 | . | . | . | . | .
CC(C)(C)c1ccc(S(=O)(=O)NCc2ccc(C(=O)NCC3CCCO3)cc2)cc1 (stereo not given) | . | . | . | . | .
CN1CCN(C(=O)c2ccc(-c3cccs3)s2)CC1 | . | . | . | . | ?
Cc1ccsc1C1Nc2ccc3ncccc3c2C2=C1C(=O)CC(C)(C)C2 (stereo not given) | 16347 | . | . | ? | .
CCN(CC)C(=O)CSc1nnc(COc2ccc(OC)cc2)n1N | . | . | . | . | .
Cc1ccc(C(=O)CSc2n[nH]c(-c3ccco3)n2)cc1C | 17185 | . | . | . | .
O=C(Nc1ccc2c(c1)OCO2)Nc1ccccn1 | . | . | . | . | .
O=C(Cc1cccs1)Nc1ccc(S(=O)(=O)Nc2ncccn2)cc1 | . | . | . | . | .
SMILES | Bead autofluor | Anthrax LF prot | MazF activator | BoNT A protease | BoNT F protease
Nc1cc(Cl)cc2c1-c1ccc(Cl)cc1C2 | . | . | 64.7 | . | .
Cc1cc(C)n(-c2nnc(C)n2/N=C/c2ccccc2F)n1 | 22946 | . | . | . | .
CCOc1cc(NC(=O)c2ccco2)c(OCC)cc1NC(=O)CCC(=O)NCc1cccnc1 | 19666 | . | . | . | .
Cn1c(=O)c2c(nc(NCc3ccc4c(c3)OCO4)n2Cc2ccccc2Cl)n(C)c1=O | 17237 | . | . | . | .
O=C(O)C1CCCCC1C(=O)NCCc1ccccc1 (stereo not given) | . | . | . | . | .
O=C(CCC(=O)OCC(=O)c1ccc(Br)cc1)Nc1ccc(Br)c2cccnc12 | 18928 | . | . | . | .
Cc1ccc(S(=O)(=O)N2CCN(C(=O)C3COc4ccccc4O3)CC2)cc1C (stereo not given) | 19329 | . | . | ? | .
O=C(Nc1ccccc1N1CCCCC1)c1cccs1 | 24609 | . | . | . | .
Nn1c(-c2ccccc2)cc(-c2ccccc2)cc1=O | . | . | . | . | .
CCOC(=O)c1c(NC(C)=O)sc2c1CCC(C=O)=C2Sc1ccccc1 | . | 41.3 | . | 50.0 | 39.6

Screens (PubChem BioAssay)
